For 38 compounds, Potency results are on record in PubChem BioAssay (NCATS).

Inconclusive results are not listed. Entries that show only a call come without a potency. The source made the active and inactive calls. Calls come from the whole dose curve; as a rule, active = well fitted cell-killing curve with a large enough effect; inconclusive = small, poorly fitted or top-dose-only effect; inactive = flat fitted curve, though single readings scatter.
Note: nearly all actives have a fitted effect of over 55% in size.

The first assay can be described thus: Cell Viability - LYMP2-017 (AID 972).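 Note: cells exposed to compound for 24 hours at 37 °C.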 Conditions: LYMP2-017 lymphoblastoid cell viability; series mostly up to 92.2 µM. An outline of the steps:
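Luminescent ATP read-out (CellTiter-Glo, 30 min RT) reports viable cell number. Cells: human lymphoblastoid line, 2500 per well, 5 hr preincubation, 24 hr compound exposure at 37 C. AC50 is derived from qHTS concentration-response data using the standard Hill model.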
With `Oc1cccc(Cl)c1Cl`, the Potency entry is “inactive”.

`CCC/C=N/O`: the Potency result is “inactive”.

Consider `Cc1cnc[nH]1`, for which the Potency result is “inactive”.

As for `CN(C)N=O`, the Potency entry was “inactive”.

`COc1c(C(C)(C)C)cc([N+](=O)[O-])c(C)c1[N+](=O)[O-]`: the Potency result is “inactive”.

`C=C(Cl)CCl`: the Potency result is “inactive”.

For `ClCCOCOCCCl`, the Potency entry is “inactive”.

For `CC12CC1(C)C(=O)N(c1cc(Cl)cc(Cl)c1)C2=O` (stereo unspecified), the Potency entry is “inactive”.

As for `CC(C)(Cl)[N+](=O)[O-]`, the Potency result is “inactive”.

For `Cl/C=C/Cl`, the Potency result is “inactive”.

On to `CCCCOCC1CO1` (stereo unspecified), for which the Potency entry was “inactive”.

In the case of `O=C(O)c1cccc(Cl)c1`, the Potency entry was “inactive”.

Turning to `C1CC2OC2CC1C1CO1` (stereo unspecified), the Potency entry is “inactive”.

Turning to `Brc1cccc(-c2ccccc2)c1`, the Potency result was “inactive”.

In the case of `Oc1c(Cl)cccc1Cl`, the Potency entry was “inactive”.

In the case of `ClCCOCCCl`, the Potency entry is “inactive”.

`CCNCC`: the Potency entry was “inactive”.

Turning to `CC(C)C#N`, the Potency entry was “inactive”.

For `Cl/C=C\Cl`, the Potency result was “inactive”.

As for `c1ccc2c(c1)CCNC2`, the Potency entry was “inactive”.

Consider `CCBr`, for which the Potency result was “inactive”.

For the compound `O=[N+]([O-])c1ccc(Cl)c(Cl)c1Cl`, the Potency result is “inactive”.

For the compound `N#CCCC#N`, the Potency entry was “inactive”.

For the compound `Cc1ccccc1[N+](=O)[O-]`, the Potency entry is “inactive”.

In the case of `OCCBr`, the Potency result is “inactive”.

`C=CC(=O)OCCN(C)C`: the Potency result was “inactive”.

For `CC(C)(C)C(O)(CCc1ccc(Cl)cc1)Cn1cncn1` (stereo unspecified), the Potency entry was “inactive”.

Consider `N#CCCCCC#N`, for which the Potency entry is “inactive”.

`CN=C=O`: the Potency entry was “inactive”.

Regarding `c1ccc(C2CO2)cc1` (stereo unspecified), the Potency entry is “inactive”.

In the case of `CCCCCC[N+](=O)[O-]`, the Potency result is “inactive”.

With `OCC(Cl)CCl` (stereo unspecified), the Potency entry was “inactive”.

Regarding `COc1ccc(C=O)cc1`, the Potency result was “inactive”.

As for `Nc1ccc(Cl)c(Cl)c1`, the Potency entry was “inactive”.

In the case of `CC(=O)[O-].CC(=O)[O-].CC(=O)[O-].[Cr+3]`, the Potency result is “inactive”.

As to `CC(=O)CCC(C)=O`, the Potency result was “inactive”.

In the case of `C=CC(=O)OCC(CC)CCCC` (stereo unspecified), the Potency entry is “inactive”.

As for `CC(C#N)CCC#N` (stereo unspecified), the Potency result was “inactive”.

A further assay in a line: Cell Viability - LYMP2-019 (AID 973).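 Note: cells exposed to compound for 24 h at 37 °C.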 Conditions: LYMP2-019 lymphoblastoid cell line viability; series mostly up to 92.2 µM. An outline of the steps: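 qHTS, 1536-well; 2500 cells/well; 5 hr pre-incubation, 24 hr compound exposure, 37 C; CellTiter-Glo added, 30 min RT; luminescence read; AC50 via standard Hill equation.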
Consider `Oc1cccc(Cl)c1Cl`, for which the Potency result is “inactive”.

In the case of `CCC/C=N/O`, the Potency result is “inactive”.

As for `Cc1cnc[nH]1`, the Potency entry is “inactive”.

In the case of `CN(C)N=O`, the Potency entry was “inactive”.

As for `COc1c(C(C)(C)C)cc([N+](=O)[O-])c(C)c1[N+](=O)[O-]`, the Potency entry was “inactive”.

On to `C=C(Cl)CCl`, for which the Potency result was “inactive”.

Turning to `ClCCOCOCCCl`, the Potency entry is “inactive”.

With `CC12CC1(C)C(=O)N(c1cc(Cl)cc(Cl)c1)C2=O` (stereo unspecified), the Potency result was “inactive”.

Turning to `CC(C)(Cl)[N+](=O)[O-]`, the Potency result is “inactive”.

Take `Cl/C=C/Cl`: the Potency entry was “inactive”.

Turning to `CCCCOCC1CO1` (stereo unspecified), the Potency entry was “inactive”.

As for `O=C(O)c1cccc(Cl)c1`, the Potency result was “inactive”.

As for `C1CC2OC2CC1C1CO1` (stereo unspecified), the Potency result was “inactive”.

On to `Brc1cccc(-c2ccccc2)c1`, for which the Potency result is “inactive”.

With `Oc1c(Cl)cccc1Cl`, the Potency entry was “inactive”.

For `ClCCOCCCl`, the Potency result was “inactive”.

In the case of `CCNCC`, the Potency entry is “inactive”.

With `CC(C)C#N`, the Potency entry was “inactive”.

Turning to `Cl/C=C\Cl`, the Potency result was “inactive”.

As to `c1ccc2c(c1)CCNC2`, the Potency result is “inactive”.

Take `CCBr`: the Potency result was “inactive”.

On to `O=[N+]([O-])c1ccc(Cl)c(Cl)c1Cl`, for which the Potency entry was “inactive”.

Turning to `N#CCCC#N`, the Potency entry was “inactive”.

As to `Cc1ccccc1[N+](=O)[O-]`, the Potency result is “inactive”.

Turning to `OCCBr`, the Potency result is “inactive”.

For the compound `C=CC(=O)OCCN(C)C`, the Potency entry is “inactive”.

Regarding `CC(C)(C)C(O)(CCc1ccc(Cl)cc1)Cn1cncn1` (stereo unspecified), the Potency result was “inactive”.

With `N#CCCCCC#N`, the Potency entry was “inactive”.

Turning to `CN=C=O`, the Potency entry is “inactive”.

For the compound `c1ccc(C2CO2)cc1` (stereo unspecified), the Potency entry was “inactive”.

On to `CCCCCC[N+](=O)[O-]`, for which the Potency entry is “inactive”.

`OCC(Cl)CCl` (stereo unspecified): the Potency entry was “inactive”.

Take `COc1ccc(C=O)cc1`: the Potency entry was “inactive”.

Take `Nc1ccc(Cl)c(Cl)c1`: the Potency entry was “inactive”.

In the case of `CC(=O)[O-].CC(=O)[O-].CC(=O)[O-].[Cr+3]`, the Potency result was “inactive”.

Turning to `CC(=O)CCC(C)=O`, the Potency result is “inactive”.

With `C=CC(=O)OCC(CC)CCCC` (stereo unspecified), the Potency entry is “inactive”.

Turning to `CC(C#N)CCC#N` (stereo unspecified), the Potency result was “inactive”.
